Active and inactive are the calls of the source.
Tests used:
[1] = small molecules captured by biotinylated probe aFSTL3 – biochemical, small-molecule microarray, fluorescence 635/667, stem cell growth factor project, primary screen (AID 1064); conditions: higher = more signal;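 note: measures binding of the biotinylated anti-FSTL3 antibody to printed compounds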
[2] = binders from COS7 lysate, DM2A8 probe, primary screen, torsin A project, cell lysate, small-molecule microarray, fluorescence 635/667 (AID 1065); conditions: higher = more signal, COS7 lysate expressing mutant human TOR1A
[3] = small molecules captured by biotinylated probe aFGF2 – biochemical, small-molecule microarray, fluorescence 635/667, stem cell growth factor project, primary screen (AID 1067); conditions: higher = more signal;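 note: measures binding of biotinylated aFGF2 protein to printed compounds on slides; z-score merges feature fluorescence and signal-to-noise across triplicate slides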
[4] = small molecules captured by biotinylated probe aFGF10 – biochemical, small-molecule microarray, fluorescence 635/667, stem cell growth factor project, primary screen (AID 1071); conditions: higher = more signal;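 note: score merges 667 nm spot intensity and signal to noise from triplicate slides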
[5] = target: Neurogenic locus notch homolog protein 2 (Homo sapiens) (UniProt Q04721); experiment: small molecules binding Notch2 protein – biochemical, small-molecule microarray, 635 nm fluorescence, stem cell growth factors, primary screen (AID 1073); conditions: higher = more signal
[6] = target: Pro-neuregulin-1, membrane-bound isoform (Homo sapiens) (UniProt Q02297); experiment: small molecules binding neuregulin-1 protein – biochemical, small-molecule microarray, fluorescence 635/667, psychiatric disease protein project, primary screen (AID 1075); conditions: NRG1 binding, 635 nm fluorescence, higher = more signal;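 note: score combines 667 nm spot fluorescence with signal to noise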
[7] = test system: Neuregulin-1 EGF-like domain; experiment: small molecules binding NRG1 EGF domain – biochemical, small-molecule microarray, 635 nm fluorescence, primary screen (AID 1081); conditions: higher = more signal;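 note: binding of the protein to compounds printed on small-molecule microarray slides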
[8] = FRG1 expression reporter modulators in myotubes – cell-based, C2C12 myotubes, firefly/Renilla luciferase, luminescence, FRG1 inhibition for FSHD, primary screen (AID 1084); conditions: FRG1 promoter luciferase, higher = more signal, called active from +8 up or from −8 down
[9] = small molecules captured by biotinylated probe aFST – biochemical, small-molecule microarray, fluorescence 635/667, stem cell growth factor project, primary screen (AID 1086); conditions: higher = more signal;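 note: score merges 667 nm fluorescence with signal-to-noise of each printed compound spot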
[10] = binders of probe aHhip on microarray, primary screen, stem cell growth factor project, biochemical, small-molecule microarray, fluorescence 635/667 (AID 1087); conditions: higher = more signal;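 note: score merges spot fluorescence at 667nm with spot signal to noise ratio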

Chain of Neurogenic locus notch homolog protein 2 (Homo sapiens) (Q04721 whole entry, looked up, canonical isoform): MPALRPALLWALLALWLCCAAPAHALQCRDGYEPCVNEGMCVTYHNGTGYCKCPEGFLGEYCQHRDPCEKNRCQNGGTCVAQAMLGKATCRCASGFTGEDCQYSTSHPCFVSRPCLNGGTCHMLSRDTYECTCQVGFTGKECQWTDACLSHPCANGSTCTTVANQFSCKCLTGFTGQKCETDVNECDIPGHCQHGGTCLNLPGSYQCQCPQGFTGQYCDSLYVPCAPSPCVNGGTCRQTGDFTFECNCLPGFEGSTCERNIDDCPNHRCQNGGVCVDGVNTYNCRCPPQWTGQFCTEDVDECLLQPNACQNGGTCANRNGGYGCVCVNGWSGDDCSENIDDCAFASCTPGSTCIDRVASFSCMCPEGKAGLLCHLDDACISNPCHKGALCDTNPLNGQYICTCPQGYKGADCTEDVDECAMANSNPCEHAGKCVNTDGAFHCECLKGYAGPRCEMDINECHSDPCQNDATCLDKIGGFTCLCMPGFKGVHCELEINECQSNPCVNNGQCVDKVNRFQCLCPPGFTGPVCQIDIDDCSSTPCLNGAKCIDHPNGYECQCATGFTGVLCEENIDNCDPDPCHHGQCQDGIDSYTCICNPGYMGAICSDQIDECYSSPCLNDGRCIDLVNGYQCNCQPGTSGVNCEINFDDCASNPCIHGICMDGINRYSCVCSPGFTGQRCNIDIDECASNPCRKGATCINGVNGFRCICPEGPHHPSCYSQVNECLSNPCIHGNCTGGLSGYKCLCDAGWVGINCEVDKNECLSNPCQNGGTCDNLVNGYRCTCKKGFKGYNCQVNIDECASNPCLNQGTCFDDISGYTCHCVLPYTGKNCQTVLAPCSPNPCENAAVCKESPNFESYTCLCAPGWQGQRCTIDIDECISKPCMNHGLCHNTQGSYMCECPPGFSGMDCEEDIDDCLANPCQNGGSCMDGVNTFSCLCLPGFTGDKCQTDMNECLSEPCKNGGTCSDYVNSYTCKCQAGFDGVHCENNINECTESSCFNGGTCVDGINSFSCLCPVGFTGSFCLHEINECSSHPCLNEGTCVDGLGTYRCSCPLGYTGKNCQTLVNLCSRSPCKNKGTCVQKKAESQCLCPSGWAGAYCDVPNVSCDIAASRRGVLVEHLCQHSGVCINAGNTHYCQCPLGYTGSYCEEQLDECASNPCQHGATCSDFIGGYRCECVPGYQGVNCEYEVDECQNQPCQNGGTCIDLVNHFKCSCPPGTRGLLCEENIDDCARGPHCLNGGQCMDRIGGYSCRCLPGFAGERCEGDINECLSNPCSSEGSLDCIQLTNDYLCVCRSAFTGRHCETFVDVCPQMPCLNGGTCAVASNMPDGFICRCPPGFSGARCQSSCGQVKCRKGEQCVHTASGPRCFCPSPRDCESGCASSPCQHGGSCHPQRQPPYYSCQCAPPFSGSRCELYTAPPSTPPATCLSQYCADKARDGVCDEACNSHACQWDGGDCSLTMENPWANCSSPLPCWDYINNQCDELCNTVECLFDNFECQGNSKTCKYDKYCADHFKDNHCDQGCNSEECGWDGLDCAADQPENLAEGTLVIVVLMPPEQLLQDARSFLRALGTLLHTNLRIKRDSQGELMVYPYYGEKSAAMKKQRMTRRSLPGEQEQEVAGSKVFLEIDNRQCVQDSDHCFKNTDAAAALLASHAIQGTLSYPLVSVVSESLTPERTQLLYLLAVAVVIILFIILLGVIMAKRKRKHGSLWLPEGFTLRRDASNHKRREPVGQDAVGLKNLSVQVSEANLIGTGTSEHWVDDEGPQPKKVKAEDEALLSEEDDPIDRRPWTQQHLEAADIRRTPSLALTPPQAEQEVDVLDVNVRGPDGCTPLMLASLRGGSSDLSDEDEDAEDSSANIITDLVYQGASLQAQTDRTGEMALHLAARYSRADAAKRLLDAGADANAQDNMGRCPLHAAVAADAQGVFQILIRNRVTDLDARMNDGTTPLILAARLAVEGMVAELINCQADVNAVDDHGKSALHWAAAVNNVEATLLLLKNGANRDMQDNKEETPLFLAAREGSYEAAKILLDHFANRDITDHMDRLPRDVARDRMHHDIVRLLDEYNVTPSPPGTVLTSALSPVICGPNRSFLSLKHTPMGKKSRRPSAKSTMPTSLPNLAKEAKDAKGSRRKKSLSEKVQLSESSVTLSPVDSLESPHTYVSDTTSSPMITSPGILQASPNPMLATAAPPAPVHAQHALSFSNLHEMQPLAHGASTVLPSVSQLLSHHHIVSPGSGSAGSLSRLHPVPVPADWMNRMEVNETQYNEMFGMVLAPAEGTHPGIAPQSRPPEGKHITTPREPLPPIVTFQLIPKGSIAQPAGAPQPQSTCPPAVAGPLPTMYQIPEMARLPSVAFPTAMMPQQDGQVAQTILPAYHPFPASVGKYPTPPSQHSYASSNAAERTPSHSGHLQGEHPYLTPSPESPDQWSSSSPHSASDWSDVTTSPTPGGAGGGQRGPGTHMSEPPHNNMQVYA
Chain of Pro-neuregulin-1, membrane-bound isoform (Homo sapiens) (Q02297 whole entry, looked up, the tested form may be a part, canonical isoform): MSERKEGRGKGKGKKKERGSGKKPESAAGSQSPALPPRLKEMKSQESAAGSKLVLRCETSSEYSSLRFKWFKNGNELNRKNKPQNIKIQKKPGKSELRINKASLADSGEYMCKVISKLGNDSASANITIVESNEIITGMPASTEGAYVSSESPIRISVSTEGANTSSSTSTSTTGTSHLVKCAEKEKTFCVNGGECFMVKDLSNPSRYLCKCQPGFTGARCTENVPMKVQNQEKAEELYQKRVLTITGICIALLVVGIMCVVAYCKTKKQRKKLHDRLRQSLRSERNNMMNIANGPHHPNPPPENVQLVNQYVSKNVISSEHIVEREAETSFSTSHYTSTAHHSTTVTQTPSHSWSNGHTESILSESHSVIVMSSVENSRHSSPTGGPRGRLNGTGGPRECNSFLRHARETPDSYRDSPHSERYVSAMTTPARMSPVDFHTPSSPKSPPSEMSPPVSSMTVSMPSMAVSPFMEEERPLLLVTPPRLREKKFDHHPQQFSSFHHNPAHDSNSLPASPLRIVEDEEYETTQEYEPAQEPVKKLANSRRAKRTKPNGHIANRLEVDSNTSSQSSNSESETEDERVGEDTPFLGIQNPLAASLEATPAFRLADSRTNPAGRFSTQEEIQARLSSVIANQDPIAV

| SMILES | composite z-score [1] | composite z-score [2] | composite z-score [3] | composite z-score [4] | composite z-score [5] | composite z-score [6] | composite z-score [7] | z-score [8] | composite z-score [9] | composite z-score [10] |
| --- | --- | --- | --- | --- | --- | --- | --- | --- | --- | --- |
| C=CCC(OC(C)=O)[C@@H]1[C@@H](N(Cc2ccc(-c3cccc(C(F)(F)F)c3)o2)C(=O)Cc2ccc(OC)cc2)c2cc(OCCCO)ccc2N1C(=O)c1ccc2ccccc2n1 (stereo not given in full) | 0.0523 | -0.0913 | -0.0922 | 0.745 | -0.485 | -0.249 | -0.433 | 0.312 (inactive) | 0.364 | -0.16 |
| COc1ccc([Si](C)(C)[C@H]2[C@H](CC(=O)N3Cc4ccccc4C[C@H]3CO)O[C@@]3(C(=O)N(Cc4cccc(N5C(=O)c6cccc7cccc5c67)c4)c4ccccc43)[C@@H]2C)cc1 | -0.581 | 0.847 | -0.0859 | 0.539 | 0.0297 | 0.997 | 1.03 | -2.61 (inactive) | 0.487 | -0.648 |
| O=C1NC(=O)C2C1C=CC(C(O)c1cccc(O)c1)N2Nc1ccc(Cl)cc1Cl (stereo not given) | 0.312 | 0.0528 | -0.161 | 0.0569 | 1.09 | 1.08 | 0.275 | 0.203 (inactive) | 0.259 | -0.272 |
| C=CC[C@@]12N=C(c3ccc(OCCCO)cc3)O[C@@H]1c1ccccc1N(Cc1ccccc1)C2=O | 1.16 | 1.43 | 0.302 | 0.524 | 0.552 | 1.44 | 1.31 | -3.36 (inactive) | 2.19 | 0.145 |
| C[N+](C)(C)CCCCCCNC(=O)[C@@H]1C[C@@H]2C(=O)N[C@@H](Cc3ccccc3)C(=O)N2[C@@H]1c1ccc(O)cc1 | -0.283 | 1.18 | -0.0138 | 0.33 | 0.581 | 1.73 | 1.03 | 2.56 (inactive) | 0.957 | 0.0373 |
| COC(=O)[C@@]1(Cc2ccc(F)cc2)[C@H]2c3cc(C(=O)N(C)C)n(CCO)c3C[C@H]2CN1C(=O)c1ccccc1 | 0.135 | -0.311 | 0.169 | 0.429 | 1.5 | 2.16 | 1.06 | -1.11 (inactive) | 0.433 | 0.218 |
| C=CCN1C(=O)[C@]2(O[C@H](CCn3cc([C@H](O)c4ccccc4)nn3)[C@@H]([Si](C)(C)c3ccc(OC)cc3)[C@@H]2C)c2cc(N3C(=O)c4cccc5cccc3c45)ccc21 | -0.144 | -0.111 | -0.085 | 0.73 | -0.0893 | 1.07 | 0.76 | -1.84 (inactive) | -0.516 | -0.256 |
| COCC(=C=CC[C@@H](O)c1cccc(OCCO)c1)C[C@@H](O)COCc1ccccc1 | 0.506 | 1.35 | 0.0918 | 0.718 | -0.157 | 2.11 | 0.974 | -0.631 (inactive) | 1.96 | -0.169 |
| CCOC(=O)C[C@H]1[C@H](OC(=O)Cc2ccc3c(c2)OCO3)[C@@H](NC(=O)c2ccccc2)c2cc(OCCCO)ccc2N1C(=O)Cc1ccc(OC)cc1 | -0.483 | 0.147 | -0.0038 | 0.306 | 0.523 | 0.726 | 0.049 | -2.56 (inactive) | -0.249 | -0.261 |
| CC1(C)OC[C@@]23C=C(Br)[C@@H](C[C@H]12)[C@@]1(CO1)C3=O | -0.401 | 0.374 | -0.105 | 0.403 | 0.517 | 0.146 | 0.149 | -0.468 (inactive) | 0.0965 | -0.0423 |
| N#Cc1ccc(C(O)C2C=CC3C(=O)N(c4ccccc4)C(=O)C3N2Nc2ccc([N+](=O)[O-])cc2)cc1 (stereo not given) | 0.561 | 0.31 | 0.139 | 0.863 | 1.58 | 1.77 | 1.28 | 0.498 (inactive) | 1.02 | -0.175 |
| C=C(C(=O)CC[C@@H](OC(C)=O)c1cccc(OCCO)c1)C(C)C | -0.0377 | 0.108 | -0.0996 | 0.365 | -0.768 | 1.92 | 0.568 | 0.44 (inactive) | -0.337 | -0.0672 |
| CN1C(=O)[C@]2(CCC(=O)OC(C)(C)C)N=C(c3ccc(OCCCO)cc3)O[C@@H]2c2ccccc21 | 0.229 | 0.326 | 0.0458 | 0.182 | 0.428 | 1.8 | 1.35 | 0.518 (inactive) | 0.898 | 0.21 |
| CC(C)C[C@@H]1NC(=O)[C@H]2C[C@@H](C(=O)NCCCCCCNC(=O)CS)[C@@H](c3ccc(O)cc3)N2C1=O | -0.254 | 1.62 | -0.0297 | 0.437 | 0.766 | 1.22 | 1.34 | 1.61 (inactive) | 0.665 | -0.0296 |
| Cc1ccc(S[C@]2(C(=O)NCC(F)(F)F)CC(=O)N(C3CCCCC3)[C@@H]2c2ccc(CO)cc2)cc1 | 0.169 | 0.148 | -0.129 | 0.116 | -0.426 | 1.66 | 0.631 | -2.21 (inactive) | 0.387 | -0.271 |
| C=CC[C@@]1(C(=O)N(C)C)N=C(c2ccc(OCCCO)cc2)O[C@@H]1c1ccccc1 | 0.733 | 1.13 | 0.0917 | 0.794 | 0.515 | 2.08 | 1.38 | -0.004 (inactive) | 0.598 | 0.109 |
| COCCOC(=O)N1C(=O)[C@@]2(c3cc(C#CCC(C(=O)OC)C(=O)OC)ccc31)[C@H](C(=O)N1CCc3cc(OC)c(OC)cc3C1)[C@H]1C(=O)O[C@H](c3ccccc3)[C@H](c3ccccc3)N1[C@@H]2c1ccc(O)cc1 | -0.318 | 0.731 | 0.0732 | 0.858 | 1.54 | 0.729 | 1.23 | 0.217 (inactive) | 0.346 | -0.0459 |
| CCCCC(=C=CC[C@H](O)c1ccc(OCCO)cc1)C[C@H](O)c1ccccn1 | -0.199 | 0.342 | -0.109 | 0.694 | 0.356 | 1.47 | 1.14 | -0.865 (inactive) | 0.763 | 0.0854 |
| C#CCN(C/C=C/c1ccccc1)[C@H](CO[Si](C)(C)C(C)(C)C)c1ccccc1 | -0.0528 | -0.0566 | -0.0815 | -0.284 | -1.14 | -0.267 | -0.497 | -1.27 (inactive) | -0.363 | -0.0994 |
| C=CC[C@]1(C(=O)NCCCOC)N=C(c2ccc(OCCCO)cc2)O[C@H]1c1ccccc1 | 0.272 | -0.188 | 0.0823 | -0.179 | -0.664 | 1.87 | 1.33 | 0.364 (inactive) | 1.04 | -0.0237 |
| CC(C)C[C@H]1NC(=O)[C@H](Cc2ccccc2)NC(=O)[C@@]23C(=O)N[C@@H](Cc4ccccc4)C2[C@H](C)[C@@]2(C)O[C@H]2C3/C=C/C/C=C\CNC1=O (stereo not given in full) | -0.263 | 0.919 | -0.116 | 0.461 | 0.777 | 1.03 | 1.05 | 2.48 (inactive) | 0.089 | 0.0626 |
| C=CCC(OC(C)=O)[C@@H]1[C@@H](N(Cc2ccc(-c3cccc(C(F)(F)F)c3)o2)C(=O)c2cccc3ccccc23)c2cc(OCCCO)ccc2N1C(=O)c1ccc2ccccc2n1 (stereo not given in full) | 0.672 | 0.584 | -0.0242 | 0.232 | -0.381 | 0.0262 | -0.393 | -0.147 (inactive) | -0.111 | 0.185 |
| C=CC[C@]1(C(=O)N(C)C)COC(c2ccc(OCCCO)cc2)=N1 | 1.11 | 2.23 | 0.23 | 0.744 | 0.221 | 1.83 | 1.42 | 0.233 (inactive) | 0.459 | 0.0373 |
| CC(=O)c1ccc(C(O)C2C=CC3C(=O)NC(=O)C3N2Nc2ccc(Cl)cc2Cl)cc1 (stereo not given) | 0.863 | 0.37 | 0.045 | 0.606 | 1.01 | 1.72 | 0.669 | 1.12 (inactive) | 0.462 | -0.106 |
| CC(C)CNC(=O)[C@@H]1c2ccccc2C(=O)N(CC23CC4CC(CC(C4)C2)C3)[C@H]1c1ccc(CO)cc1 | -0.146 | 0.0614 | -0.0056 | 0.205 | 0.632 | 0.792 | 0.99 | -1.49 (inactive) | 0.507 | -0.115 |
| COc1ccc(NN2C(C(O)c3cc(C(F)(F)F)cc(C(F)(F)F)c3)C=CC3C(=O)N(C4CCCCC4)C(=O)C32)cc1 (stereo not given) | 0.844 | 0.301 | 0.483 | 0.397 | 1.37 | 1.02 | 1.11 | -0.68 (inactive) | 1.36 | 1.67 |
| [N-]=[N+]=NCc1ccccc1C[C@]1(C(=O)N2CCOCC2)N=C(c2ccc(OCCCO)cc2)O[C@H]1c1ccccc1CN=[N+]=[N-] | 0.998 | 2.14 | 0.285 | 0.88 | 1.42 | 2.09 | 1.26 | -2.03 (inactive) | 1.5 | 0.0623 |
| COc1cc2c(cc1O)C(c1ccc(CN3CCCC3)cc1)N(Cc1cccc(OC(F)(F)F)c1)CC2 (stereo not given) | 0.254 | 0.956 | -0.0568 | 0.0247 | 0.473 | 1.56 | 1.27 | -0.232 (inactive) | 0.155 | -0.0317 |
| COCCOC(=O)N1C(=O)[C@@]2(c3cc(C#Cc4ccc(OC)cc4)ccc31)[C@H](C(=O)Nc1nc3ccccc3s1)[C@H]1C(=O)O[C@H](c3ccccc3)[C@H](c3ccccc3)N1[C@@H]2c1ccccc1OCCO | -0.233 | 0.444 | -0.126 | 0.329 | 1.02 | 0.176 | 0.923 | 0.349 (inactive) | -0.179 | -0.283 |

— PubChem BioAssay
